Reference: PubChem BioAssay (EPA / NIEHS)
Several values for one entry are separate records, joined by “and”; a condition that tells them apart may be missing. Equal entries are not always repeated. Results filed as inconclusive are left out. A structure can be active in one record and inactive in another. Activity calls are given as the source filed them. How the source made its calls: active means hit-call score of the fitted dose curve at least 0.9, where 1 is the maximum; inconclusive means response in the unintended direction; inactive means score below 0.9.

Columns and labels:
[1] = ATG_XTT_Cytotoxicity: Cytotoxicity Assessment in the Attagene TRANS-FACTORIAL HepG2 Assay (AID 2283584);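 on AC50: cells exposed to compound for 24 h before reading; active means loss of viability signal versus DMSO baseline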
Procedure, shortened: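 Cells: human HepG2, transiently transfected with MRTU reporter constructs. Exposure 24 h. Readout: XTT, cell number. Baseline/neg ctrl DMSO; loss-of-signal scored.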

[2] = TOX21_p53_BLA_p2_viability: Viability Assessment in the Tox21 HCT-116 p53 Agonism Beta-lactamase Assay, Phase 2 (AID 2283591);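 further: compound exposure lasted 16 h at 37 °C; actives lower the ATP signal meaning cytotoxicity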
Procedure, shortened: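 HCT-116 p53-bla cells (4000/well) rested 5 h at 37C, then received compounds in DMSO (217-fold dilution) for 16 h at 37C, 5% CO2. After the CCF4 read, CellTiter-Glo was added; ATP luminescence was read after 30 min at room temperature.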

[3] = TOX21_p53_BLA_p3_viability: Viability Assessment in the Tox21 HCT-116 p53 Agonism Beta-lactamase Assay, Phase 3 (AID 2283593);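 further: cells exposed to compound for 16 h before reading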
Procedure, shortened: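 HCT-116 cells (4000/well) rested 5 h at 37C, then got DMSO compounds by pin tool (217-fold dilution) for 16 h at 37C, 5% CO2. After the bla read, CellTiter-Glo was added and luminescence read at 30 min, room temperature.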

[4] = target: Cellular tumor antigen p53 (Homo sapiens) (UniProt P04637); assay: TOX21_p53_BLA_p3_ratio: Tox21 HCT-116 p53 Agonism Beta-lactamase Assay, Ratio, Phase 3 (AID 2283596)
Procedure, shortened: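 Cells were seeded at 4000/well, rested 5 h at 37C, then dosed with DMSO compound solutions (217-fold dilution) for 16 h. CCF4-AM substrate was loaded for 2 h at room temperature, and the 460/530 nm emission ratio was fitted for gain of signal versus DMSO.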

[5] = TOX21_p53_BLA_p4_viability: Viability Assessment in the Tox21 HCT-116 p53 Agonism Beta-lactamase Assay, Phase 4 (AID 2283597);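 further: hits lower the luminescence signal meaning cytotoxicity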
Procedure, shortened: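 Readout: ATP luminescence (CellTiter-Glo), measured 30 min after reagent addition at RT. The reagent followed a 2 h CCF4-AM incubation, and the cells had been exposed to compound for 16 h at 37C.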

[6] = target: Cellular tumor antigen p53 (Homo sapiens) (UniProt P04637); assay: TOX21_p53_BLA_p4_ratio: Tox21 HCT-116 p53 Agonism Beta-lactamase Assay, Ratio, Phase 4 (AID 2283601)
Procedure, shortened: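 HCT116 cells carrying an inducible beta-lactamase reporter were plated at 4000 cells/well, rested 5 h, then exposed to compounds in DMSO (217-fold dilution) for 16 h at 37C. CCF4-AM substrate was loaded 2 h at room temperature; 460/530 nm emission ratio scored gain-of-signal versus DMSO.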

[7] = target: Cellular tumor antigen p53 (Homo sapiens) (UniProt P04637); assay: TOX21_p53_BLA_p2_ratio: Tox21 HCT-116 p53 Agonism Beta-lactamase Assay, Ratio, Phase 2 (AID 2283592)
Procedure, shortened: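 Plated HCT116 p53-bla cells (4000/well) received compound after 5 h, then 16 h at 37C/5% CO2. CCF4-AM added, 2 h RT. Ratio of 460 to 530 nm emission taken as the p53 reporter signal.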

[8] = TOX21_p53_BLA_p5_viability: Viability Assessment in the Tox21 HCT-116 p53 Agonism Beta-lactamase Assay, Phase 5 (AID 2283600)
Procedure, shortened: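 Workflow: seed 4000 cells per well, wait 5 h, add compounds (DMSO, 217-fold dilution), incubate 16 h, load CCF4-AM 2 h, add CellTiter-Glo, read luminescence after 30 min.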

[9] = target: Cellular tumor antigen p53 (Homo sapiens) (UniProt P04637); assay: TOX21_p53_BLA_p5_ratio: Tox21 HCT-116 p53 Agonism Beta-lactamase Assay, Ratio, Phase 5 (AID 2283599)
Procedure, shortened: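 HCT-116 cells carrying a p53-inducible beta-lactamase reporter were seeded at 4000 cells/well and dosed after 5 h with compound in DMSO (217-fold dilution). After 16 h at 37C, CCF4-AM substrate was added for 2 h, and the 460/530 nm emission ratio was scored as gain-of-signal versus DMSO.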

Measured: AC50

Cellular tumor antigen p53 (Homo sapiens), sequence (P04637 whole entry, looked up): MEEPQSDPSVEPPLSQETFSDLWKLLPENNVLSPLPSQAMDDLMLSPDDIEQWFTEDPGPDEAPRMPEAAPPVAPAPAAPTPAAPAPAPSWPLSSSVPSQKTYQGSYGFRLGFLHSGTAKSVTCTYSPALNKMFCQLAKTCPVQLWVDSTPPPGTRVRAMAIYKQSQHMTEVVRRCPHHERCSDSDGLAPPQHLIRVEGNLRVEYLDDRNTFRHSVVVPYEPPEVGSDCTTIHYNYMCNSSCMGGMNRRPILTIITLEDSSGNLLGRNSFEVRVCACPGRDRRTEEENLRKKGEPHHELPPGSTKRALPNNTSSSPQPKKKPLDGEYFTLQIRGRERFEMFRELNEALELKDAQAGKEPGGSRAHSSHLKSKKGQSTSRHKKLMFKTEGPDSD

C[C@H]1C[C@@H]2[C@H]([C@@H](O)C[C@@]3(C)[C@H]2CC[C@]3(O)C(=O)CO)[C@@]2(C)C=CC(=O)C=C12
inactive: [1] | [2] | [3] | [4] | [5] | [6]

CO[Si](C)(OC)c1ccccc1
inactive: [1] | [7] | [3] | [4] | [5] | [8] | [6]

O=C(O)CCCCC1CCSS1 (centres undefined)
inactive: [1] | [7] | [3] | [4] | [5] | [8] | [6]

O=S(=O)(O)c1ccc(O)c2ncccc12
inactive: [1] | [2] | [3] | [4] | [9] | [8] | [6]

CSc1nc(NC2CC2)nc(NC(C)(C)C)n1
inactive: [1] | [2] | [3] | [5] | [9]

C/C=C(\C)C(=O)OCc1ccccc1
inactive: [1] | [7] | [3] | [4] | [5] | [8] | [6]

C=CC[N+](C)(C)CC=C
inactive: [1] | [7] | [3] | [4] | [5] | [9] | [8] | [6]

O=[N+]([O-])c1ccc(Nc2ccc(Nc3ccccc3)c(S(=O)(=O)O)c2)c([N+](=O)[O-])c1
inactive: [1] | [2] | [5] | [8]

CC(C)(N)CO
inactive: [1] | [7] | [3] | [4] | [5] | [9] | [8] | [6]

CCCCC/C=C/C=C/C=O
active: [3] 86.9 µM and 30.3 µM | [5] 75 µM
inactive: [1] | [7] | [4] | [5] | [9] | [8] | [6]

C=C(C)C(=O)NCCCN(C)C
inactive: [1] | [7] | [3] | [4] | [9] | [8] | [6]

CC(C)[C@@H]1CC[C@@H](C)CC1=O
inactive: [1] | [7] | [3] | [4] | [5] | [9] | [6]

CCCCCC(=O)OCCc1ccccc1
inactive: [1] | [7] | [3] | [4] | [5]

COC(=O)c1ccc(C)cc1
inactive: [1] | [7] | [3] | [4] | [5] | [9] | [8] | [6]
active: [4] 0.000353 µM | [6] 0.000134 µM

CC(=O)C(=O)O
inactive: [1] | [7] | [3] | [4] | [5] | [9] | [6]

CCCCCCCCCCCCN(CCCCCCCCCCCC)CCCCCCCCCCCC
inactive: [1] | [7] | [3] | [4] | [5]

C[Si](O[Si](C)(C)C)O[Si](C)(C)C
inactive: [1] | [7] | [3] | [4] | [9] | [8] | [6]

CC(=O)OCCC(C)CC(C)(C)C (centres undefined)
inactive: [1] | [7] | [3] | [4] | [5] | [9] | [8] | [6]

c1ccc2c(c1)c1cccc3ccc4cccc2c4c31
active: [7] 15 µM | [4] 60.5 µM | [9] 40.6 µM
inactive: [1] | [7] | [3] | [4] | [9] | [6]

O=C(O)c1ccc(C(=O)O)cc1
inactive: [1] | [7] | [3] | [4] | [5] | [9] | [8] | [6]

CN(CCOc1ccc(CC2SC(=O)NC2=O)cc1)c1ccccn1 (centres undefined)
inactive: [1] | [7] | [3] | [4] | [5] | [9] | [6]

CNC(=O)Oc1ccc2c(c1)[C@]1(C)CCN(C)[C@@H]1N2C
inactive: [1] | [7] | [3] | [4] | [5] | [9] | [8] | [6]

COc1ccc(Nc2ccccc2)c(C)c1
inactive: [1] | [7] | [3] | [4] | [5] | [9] | [8] | [6]

Cc1ccc(O)c(C(C)(C)C)c1
inactive: [1] | [7] | [3] | [4]
active: [7] 68.4 µM | [3] 36.7 µM | [4] 49.1 µM | [5] 46.1 µM and 52.5 µM | [9] 60.5 µM and 67.9 µM | [6] 72.2 µM and 68.5 µM

C=CC(=O)OCC(O)COc1ccccc1 (centres undefined)
active: [2] 45.5 µM | [3] 75.6 µM | [5] 48.2 µM | [6] 37.6 µM
inactive: [1] | [9] | [8]

CCCCCCCCCCCCN
active: [1] 68.9 µM and 58.2 µM | [7] 85 µM | [3] 80.4 µM and 66.7 µM | [5] 62.2 µM | [9] 83.1 µM | [8] 84.5 µM | [6] 86.1 µM
inactive: [7] | [4] | [9] | [8] | [6]

CC(C)=CCC[C@](C)(O)[C@@H]1CC=C(C)CC1
inactive: [1] | [2] | [4] | [9] | [8] | [6]

CC[Si](OC(C)=O)(OC(C)=O)OC(C)=O
inactive: [1] | [7] | [3] | [4] | [5] | [9] | [8]

c1ccc2[nH]ccc2c1
inactive: [1] | [7] | [3] | [4] | [5] | [9] | [8] | [6]
